From PubChem BioAssay
Active and inactive are the calls of the source.

Key:
[1] = compound effects on lung adenocarcinoma cell viability – A549, calcein-AM fluorescence, 48 h, basal, profiling panel (AID 1162); conditions: higher = more signal
[2] = compound effects on differentiated 3T3-L1 adipocyte viability – cell-based, 3T3-L1 adipocytes, calcein-AM fluorescence, 48 h, basal, profiling panel (AID 1163); conditions: 3T3-L1 adipocytes viability, higher = more signal
[3] = compound effects on hepatocellular carcinoma cell viability – HepG2, calcein-AM fluorescence, 48 h, basal, profiling panel (AID 1164); conditions: higher = more signal
[4] = compound effects on multiple myeloma cell viability – MM1S, calcein-AM fluorescence, 48 h, basal, profiling panel (AID 1165); conditions: higher = more signal
[5] = calcein-AM signal in unstimulated myeloma cells – cell-based, calcein-AM fluorescence, 48 h, PK04 Diversity Set, profiling panel (AID 1166); conditions: RPMI8226 myeloma viability, higher = more signal;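 further: cells grown under basal conditions without added stimulus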
[6] = JC-1 mitochondrial signal, unstimulated HepG2 cells – cell-based, JC-1 fluorescence, 24 h, 100 nL compound, profiling panel (AID 1167); conditions: HepG2 mitochondrial potential, higher = more signal
[7] = JC-1 mitochondrial signal, unstimulated adipocytes – cell-based, JC-1 fluorescence, 3T3-L1 adipocytes, 24 h, 100 nL compound, profiling panel (AID 1168); conditions: JC-1 mitochondrial fluorescence, higher = more signal, called active from +8 up or from −8 down
[8] = JC-1 mitochondrial signal, unstimulated myeloma cells – cell-based, JC-1 fluorescence, RPMI8226, 24 h, 100 nL compound, profiling panel (AID 1169); conditions: JC-1 mitochondrial potential fluorescence, higher = more signal
[9] = JC-1 mitochondrial signal, unstimulated MM1S myeloma – cell-based, JC-1 fluorescence, 24 h, 100 nL compound, profiling panel (AID 1170); conditions: MM1S mitochondrial potential, higher = more signal
[10] = resazurin metabolic signal in A549 cells – cell-based, resazurin fluorescence, 24 h, PK04 Diversity Set, profiling panel (AID 1171); conditions: A549 viability, higher = more signal, called active from +8 up or from −8 down
Further: test concentration not given here.

CC(C)(C)N1CC=CC23O[C@@H]4C=CCOC(=O)[C@@H]4[C@H]2C(=O)N(CCCO)[C@@H]3C1=O (stereo not given in full)
z-score [1]: 0.495 | z-score [2]: 1.55 | z-score [3]: -0.0446 | z-score [4]: 0.656 | z-score [5]: -0.664 | z-score [6]: -0.57 | z-score [7]: -0.272 (inactive) | z-score [8]: -0.379 | z-score [9]: 0.745 | z-score [10]: -0.89 (inactive)

COCCOC(=O)N1C(=O)[C@@]2(c3cc(C#CC4(O)CCCCCC4)ccc31)[C@H](c1ccccc1OCCO)N1[C@H](c3ccccc3)[C@H](c3ccccc3)OC(=O)[C@H]1[C@@H]2C(N)=O
z-score [1]: -2.37 | z-score [2]: 0.943 | z-score [3]: -4.78 | z-score [4]: -3.43 | z-score [5]: -4.62 | z-score [6]: -2.3 | z-score [7]: 1.8 (inactive) | z-score [8]: -1.14 | z-score [9]: -1.88 | z-score [10]: -2.94 (inactive)

COC(=O)[C@@]1(Cc2ccc(F)cc2)[C@H]2c3cc(C(=O)N4CCCC4)n(CCc4c[nH]c5ccc(OC)cc45)c3C[C@H]2CN1C(=O)c1ccccc1
z-score [1]: -2.28 | z-score [2]: 0.787 | z-score [3]: -0.906 | z-score [4]: -2.13 | z-score [5]: -4.1 | z-score [6]: 1 | z-score [7]: -1.33 (inactive) | z-score [8]: -0.917 | z-score [9]: -2 | z-score [10]: -1.63 (inactive)

O=C1c2ccccc2[C@@]2(Cc3ccccc3N(C3CC3)C2=O)[C@H](c2ccc(CO)cc2)N1C1CCCCC1
z-score [1]: -0.506 | z-score [2]: -0.621 | z-score [3]: -0.578 | z-score [4]: -0.258 | z-score [5]: -2.4 | z-score [6]: -0.266 | z-score [7]: -0.971 (inactive) | z-score [8]: 0.818 | z-score [9]: 0.144 | z-score [10]: -0.179 (inactive)

COCCOC(=O)N1C(=O)[C@@]2(c3cc(C#CC4(O)CCCCCC4)ccc31)[C@H](C(=O)N1CCCCCCC1)[C@H]1C(=O)O[C@H](c3ccccc3)[C@H](c3ccccc3)N1[C@@H]2c1ccc(OCCO)cc1
z-score [1]: 0.364 | z-score [2]: 1.85 | z-score [3]: 0.783 | z-score [4]: -1.62 | z-score [5]: -2.6 | z-score [6]: -0.914 | z-score [7]: -2.37 (inactive) | z-score [8]: -0.693 | z-score [9]: -0.756 | z-score [10]: 1.08 (inactive)

Cc1ccc(F)cc1S(=O)(=O)N[C@@H]1CCN(Cc2ccc(OC(C)C)cc2)C1
z-score [1]: 0.0197 | z-score [2]: -0.382 | z-score [3]: -0.867 | z-score [4]: -2.58 | z-score [5]: -0.974 | z-score [6]: -1.41 | z-score [7]: 0.0582 (inactive) | z-score [8]: 0.0721 | z-score [9]: -1.87 | z-score [10]: -0.26 (inactive)

C=CCOC(=O)[C@H]1[C@@H]2C(=O)O[C@@H](c3ccccc3)[C@@H](c3ccccc3)N2[C@@H](c2ccc(OCCOC(=O)[C@H]3C[C@H]4C(=O)N[C@@H](CCCC[N+](C)(C)C)C(=O)N4[C@H]3c3cccc(OCCO)c3)cc2)[C@]12C(=O)Nc1ccc(I)cc12
z-score [1]: -0.319 | z-score [2]: -0.0546 | z-score [3]: 1.67 | z-score [4]: 0.596 | z-score [5]: 0.532 | z-score [6]: -2 | z-score [7]: -0.124 (inactive) | z-score [8]: -0.51 | z-score [9]: -1.31 | z-score [10]: 0.134 (inactive)

COc1c(C)cc(-c2cc3c(c(-c4ccccc4)n2)[Si](C(C)C)(C(C)C)OC3)cc1C
z-score [1]: 0.33 | z-score [2]: -0.182 | z-score [3]: -0.43 | z-score [4]: -1.51 | z-score [5]: -0.515 | z-score [6]: -0.759 | z-score [7]: -0.00733 (inactive) | z-score [8]: 0.00523 | z-score [9]: 0.486 | z-score [10]: 0.51 (inactive)

CN(C)CCCNC(=O)[C@@H]1c2ccccc2C(=O)N(CC23CC4CC(CC(C4)C2)C3)[C@H]1c1ccc(CO)cc1
z-score [1]: -0.104 | z-score [2]: 0.195 | z-score [3]: -0.99 | z-score [4]: -3.75 | z-score [5]: -1.91 | z-score [6]: 1.44 | z-score [7]: -0.211 (inactive) | z-score [8]: -0.296 | z-score [9]: -1.73 | z-score [10]: 1.21 (inactive)

COC(=O)[C@@]1(Cc2ccc(OC)cc2)[C@H]2c3cc(C(=O)N(C)C)n(Cc4ccccc4)c3C[C@H]2CN1C(=O)c1ccccc1
z-score [1]: 0.0457 | z-score [2]: 0.245 | z-score [3]: -2.3 | z-score [4]: -2.27 | z-score [5]: -2.17 | z-score [6]: 2.45 | z-score [7]: -0.45 (inactive) | z-score [8]: -0.398 | z-score [9]: -1.85 | z-score [10]: 0.616 (inactive)

C[C@H]1ON(c2ccc(C(=O)OC(C)(C)C)cc2)[C@@H](c2ccc(O)cc2)[C@@H]1C(=O)N1C(=O)OC[C@@H]1c1ccccc1
z-score [1]: -0.674 | z-score [2]: 0.97 | z-score [3]: -2.97 | z-score [4]: -2.72 | z-score [5]: -3.02 | z-score [6]: -2.36 | z-score [7]: -0.575 (inactive) | z-score [8]: -0.575 | z-score [9]: -2.36 | z-score [10]: -0.0657 (inactive)

[N-]=[N+]=NCc1ccccc1C[C@@]1(C(N)=O)N=C(c2ccc(OCCCO)cc2)O[C@@H]1c1ccccc1CN=[N+]=[N-]
z-score [1]: 0.703 | z-score [2]: -0.323 | z-score [3]: 1.42 | z-score [4]: -1.25 | z-score [5]: -3.08 | z-score [6]: 1.18 | z-score [7]: -0.301 (inactive) | z-score [8]: -1.1 | z-score [9]: -0.422 | z-score [10]: -0.136 (inactive)

C[C@@H](OCc1ccccc1)C1NC(=O)[C@@]23C(=O)N[C@@H](Cc4ccccc4)C2[C@H](C)[C@@]2(C)O[C@H]2C3/C=C/C/C=C\CNC(=O)CNC1=O (stereo not given in full)
z-score [1]: 0.758 | z-score [2]: 1.41 | z-score [3]: -0.762 | z-score [4]: 0.125 | z-score [5]: -1.25 | z-score [6]: -0.332 | z-score [7]: -0.475 (inactive) | z-score [8]: 0.158 | z-score [9]: 0.146 | z-score [10]: -0.694 (inactive)

NCCCCCNC(=O)[C@@H]1C[C@@H]2C(=O)N[C@@H](CCCCN)C(=O)N2[C@@H]1c1cccc(OCCO)c1
z-score [1]: 0.338 | z-score [2]: 0.337 | z-score [3]: 0.68 | z-score [4]: 0.89 | z-score [5]: 0.269 | z-score [6]: 0.0184 | z-score [7]: 1.37 (inactive) | z-score [8]: -0.698 | z-score [9]: -0.362 | z-score [10]: 0.714 (inactive)

O=C1NC(=O)C2C1C=CC(C(O)c1c(F)cccc1Cl)N2Nc1ccccn1 (stereo not given)
z-score [1]: 0.0619 | z-score [2]: -0.92 | z-score [3]: 0.0038 | z-score [4]: 0.312 | z-score [5]: -0.825 | z-score [6]: -1.05 | z-score [7]: -0.957 (inactive) | z-score [8]: -0.517 | z-score [9]: 0.15 | z-score [10]: -0.609 (inactive)
